Test results as given in PubChem BioAssay (EPA / NIEHS).
Results filed as inconclusive are left out. The source made the active and inactive calls. Rule for the calls, unless noted: active = hit-call score of the fitted dose curve at least 0.9, where 1 is the maximum; inconclusive = response in the unintended direction; inactive = score below 0.9.

Assays:
[1] = molecular target: Estrogen receptor beta (Homo sapiens) (UniProt Q92731); test: OT_ER_ERbERb_1440: Odyssey Thera (OT) 24-hour HEK293T Protein-Complementation Assay for Estrogen Receptor-beta/-beta Homodimer (AID 2283380);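 note: fluorescence gain from ER beta LBD homodimer complementation read by laser scanning cytometry; scored as signal increase over DMSO baseline for both agonists and antagonists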
Method in brief: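 HEK293T cells stably expressing human ER-beta LBD (aa 310-547) PCA homodimer pair, dosed 24 h; formaldehyde-fixed, Draq5-stained. Readout: increase in nuclear (agonist) or nuclear plus cytoplasmic (antagonist) fluorescence intensity versus DMSO, gain-of-signal fitting.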

[2] = molecular target: Bile acid receptor (Homo sapiens) (UniProt Q96RI1); test: OT_FXR_FXRSRC1_1440: Odyssey Thera (OT) 24-hour HEK293T Protein-Complementation Assay for Farnesoid X receptor/SRC-1 Co-activator (AID 2283384)
Method in brief: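 Single endpoint, analysed for increased fluorescence against DMSO controls. HEK293T cells carrying FXR and SRC-1 linked to complementary reporter halves were exposed to chemicals for 24 h before reading.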

[3] = molecular target: Retinoic acid receptor RXR-alpha (Homo sapiens) (UniProt P19793); test: OT_NURR1_NURR1RXRa_1440: Odyssey Thera (OT) 24-hour HEK293T Protein Complementation Assay for Nurr1/retinoid X receptor (RXR) (AID 2283386)
Method in brief: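 Cell-based binding reporter: HEK293T cells, 24 h exposure, fluorescence-detected fragment complementation, DMSO as baseline.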

[4] = molecular target: Peroxisome proliferator-activated receptor gamma (Homo sapiens) (UniProt P37231); test: OT_PPARg_PPARgSRC1_0480: Odyssey Thera (OT) 8-hour Protein-Complementation Assay for Peroxisome Proliferator-activated Receptor Gamma / SRC-1 Co-activator (AID 2283387);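 note: nuclear to cytoplasmic split Venus YFP fluorescence ratio reporting PPARg SRC-1 interaction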
Method in brief: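 Split-YFP (IFP1/IFP2) PPARg/SRC-1 reporter, HEK293T, 37 °C, 5% CO2; 8 h compound; formaldehyde fix + Draq5; high-content imaging, N/C ratio, ≥350 cells/image, positive direction vs DMSO.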

[5] = molecular target: Peroxisome proliferator-activated receptor gamma (Homo sapiens) (UniProt P37231); test: OT_PPARg_PPARgSRC1_1440: Odyssey Thera (OT) 24-hour Protein-Complementation Assay for Peroxisome Proliferator-activated Receptor Gamma/ SRC-1 Co-activator (AID 2283388);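 note: nuclear to cytoplasmic ratio of reconstituted Venus YFP fluorescence in fixed imaged cells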
Method in brief: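 Transient HEK293T, YFP fragments 1-158/159-239 (mutant IFP1/IFP2) fused to PPARg/SRC-1; 24 h dosing; fix 4% formaldehyde, Draq5; Opera imaging 488/635 nm; N/C ratio, gain vs DMSO.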

[6] = molecular target: human Norepinephrine Transporter (NET), SLC6A2 (gene 6530) (UniProt P23975); test: NVS_TR_hNET: NovaScreen (NVS) Transporter Assay for human Norepinephrine Transporter (NET) (AID 2283377);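 note: cell-free membrane protein extracted from CHO cells expressing human NET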;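 for AC50: displacement of radioligand from human NET seen as loss of scintillation signal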
Method in brief: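 In this cell-free binding screen, chemicals at 25 uM (duplicate) compete with a radioligand for CHO-derived human NET over 1 hour, with filter-based radiodetection.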

[7] = molecular target: Agonist Androgen Response Element (ARE), AR (gene 367) (UniProt P10275); test: OT_AR_ARELUC_AG_1440: Odyssey Thera (OT) 24-hour CHO-K1 Luciferase Assay for Agonist Androgen Response Element (ARE) (AID 2283379)
Method in brief: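 Luminescence increase above DMSO, read after a 24 h compound treatment of CHO-K1 cells expressing an androgen response element luciferase reporter, gives the single primary endpoint; concentration-response fitting used the positive direction.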

[8] = CEETOX_H295R_11DCORT: CeeTox H295R High-throughput Steroidogenesis Assay for 11-Deoxycortisol (11DCORT) (AID 2283432; active = hit-call score of the fitted dose curve at least 0.9, where 1 is the maximum; inactive = score below 0.9;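 for AC50: human adrenal H295R cells prestimulated with 10 µM forskolin for 48 h; 11-deoxycortisol secreted into the medium measured by LC-MS/MS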); settings: actives raise or lower the signal
Method in brief: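 Steroidogenesis in human H295R cells: 48 h chemical exposure after forskolin priming, 11-deoxycortisol measured by LC-MS/MS.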

[9] = molecular target: Bile acid receptor (Homo sapiens) (UniProt Q96RI1); test: OT_FXR_FXRSRC1_0480: Odyssey Thera (OT) 8-hour HEK293T Protein-Complementation Assay for Farnesoid X receptor/SRC-1 Co-activator (AID 2283383)
Method in brief: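 Readings were taken 8 h after dosing HEK293T cells in a split-reporter complementation format pairing FXR with SRC-1. Increased fluorescence relative to DMSO-treated wells defined activity.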

[10] = molecular target: Retinoic acid receptor RXR-alpha (Homo sapiens) (UniProt P19793); test: OT_NURR1_NURR1RXRa_0480: Odyssey Thera (OT) 8-hour HEK293T Protein Complementation Assay for Nurr1/retinoid X receptor (RXR) (AID 2283385)
Method in brief: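 Gain in fluorescent complementation signal over DMSO, measured 8 hours after chemical dosing of human kidney HEK293T cells, indicated enhanced Nurr1–RXRα association.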

[11] = molecular target: Estrogen receptor (Homo sapiens) (UniProt P03372); test: OT_ERa_GFPERaERE_0480: Odyssey Thera (OT) 8-hour HeLa Transcription Induction Assay for Estrogen Receptor (AID 2283381; active = hit-call score of the fitted dose curve at least 0.9, where 1 is the maximum; inactive = score below 0.9)
Method in brief: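 An 8 h HeLa transcription-induction format with a GFP reporter under ERE control, read by fluorescence microscopy; single endpoint fitted positively with DMSO as baseline.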

[12] = molecular target: Estrogen receptor (Homo sapiens) (UniProt P03372); test: OT_ERa_GFPERaERE_0120: Odyssey Thera (OT) 2-hour HeLa Transcription Induction Assay for Estrogen Receptor (AID 2283382)
Method in brief: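 Two-hour compound treatment of HeLa cells preceded microscopy imaging of an inducible fluorescent reporter. Image-based quantification gave one endpoint, analysed for signal increase relative to DMSO controls.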

Measured: AC50

Chain of human Norepinephrine Transporter (NET), SLC6A2 (gene 6530) (P23975 whole entry, looked up): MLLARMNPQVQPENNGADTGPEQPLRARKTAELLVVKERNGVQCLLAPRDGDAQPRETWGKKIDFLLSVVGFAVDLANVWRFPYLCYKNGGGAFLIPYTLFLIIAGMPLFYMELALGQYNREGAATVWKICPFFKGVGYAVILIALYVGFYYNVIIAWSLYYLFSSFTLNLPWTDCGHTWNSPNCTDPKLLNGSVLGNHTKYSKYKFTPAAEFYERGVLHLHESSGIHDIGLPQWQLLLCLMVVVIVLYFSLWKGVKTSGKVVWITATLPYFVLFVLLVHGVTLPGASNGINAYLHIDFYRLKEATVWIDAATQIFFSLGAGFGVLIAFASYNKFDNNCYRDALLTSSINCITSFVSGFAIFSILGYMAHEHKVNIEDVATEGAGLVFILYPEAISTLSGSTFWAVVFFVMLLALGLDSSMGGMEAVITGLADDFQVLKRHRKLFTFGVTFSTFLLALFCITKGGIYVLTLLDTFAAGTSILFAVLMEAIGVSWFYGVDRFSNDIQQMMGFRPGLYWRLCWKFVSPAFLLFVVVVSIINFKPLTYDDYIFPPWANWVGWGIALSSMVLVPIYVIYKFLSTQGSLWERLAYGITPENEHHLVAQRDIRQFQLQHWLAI
Chain of Peroxisome proliferator-activated receptor gamma (Homo sapiens) (P37231 whole entry, looked up, the tested form may be a part): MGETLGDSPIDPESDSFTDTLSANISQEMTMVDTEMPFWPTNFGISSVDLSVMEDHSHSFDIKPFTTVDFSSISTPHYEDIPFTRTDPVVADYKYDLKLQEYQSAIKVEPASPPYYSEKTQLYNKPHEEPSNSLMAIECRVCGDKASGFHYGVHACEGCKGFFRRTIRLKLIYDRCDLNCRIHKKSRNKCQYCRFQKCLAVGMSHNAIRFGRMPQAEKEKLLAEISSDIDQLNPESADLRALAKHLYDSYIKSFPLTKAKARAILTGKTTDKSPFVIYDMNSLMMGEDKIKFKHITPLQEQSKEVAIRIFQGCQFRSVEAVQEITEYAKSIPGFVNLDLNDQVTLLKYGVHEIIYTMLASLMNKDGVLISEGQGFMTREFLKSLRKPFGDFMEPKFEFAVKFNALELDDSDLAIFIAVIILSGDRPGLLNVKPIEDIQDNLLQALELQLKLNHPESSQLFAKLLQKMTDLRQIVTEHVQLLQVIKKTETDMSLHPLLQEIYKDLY
Chain of Bile acid receptor (Homo sapiens) (Q96RI1 whole entry, looked up): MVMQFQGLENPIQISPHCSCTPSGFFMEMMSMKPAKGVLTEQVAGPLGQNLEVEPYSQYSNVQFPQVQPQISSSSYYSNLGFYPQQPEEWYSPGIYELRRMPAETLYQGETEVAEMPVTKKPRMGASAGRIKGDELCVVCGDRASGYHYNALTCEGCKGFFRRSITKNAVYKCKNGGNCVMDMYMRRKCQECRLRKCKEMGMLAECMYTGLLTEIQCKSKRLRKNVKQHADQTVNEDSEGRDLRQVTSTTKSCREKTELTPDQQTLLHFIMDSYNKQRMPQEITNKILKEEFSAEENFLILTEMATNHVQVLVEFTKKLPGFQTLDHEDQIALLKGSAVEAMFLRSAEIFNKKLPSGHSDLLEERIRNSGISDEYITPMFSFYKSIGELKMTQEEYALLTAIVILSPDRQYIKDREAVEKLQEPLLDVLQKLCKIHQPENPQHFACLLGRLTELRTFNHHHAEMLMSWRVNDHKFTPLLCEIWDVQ
Chain of Estrogen receptor beta (Homo sapiens) (Q92731 whole entry, looked up, the tested form may be a part): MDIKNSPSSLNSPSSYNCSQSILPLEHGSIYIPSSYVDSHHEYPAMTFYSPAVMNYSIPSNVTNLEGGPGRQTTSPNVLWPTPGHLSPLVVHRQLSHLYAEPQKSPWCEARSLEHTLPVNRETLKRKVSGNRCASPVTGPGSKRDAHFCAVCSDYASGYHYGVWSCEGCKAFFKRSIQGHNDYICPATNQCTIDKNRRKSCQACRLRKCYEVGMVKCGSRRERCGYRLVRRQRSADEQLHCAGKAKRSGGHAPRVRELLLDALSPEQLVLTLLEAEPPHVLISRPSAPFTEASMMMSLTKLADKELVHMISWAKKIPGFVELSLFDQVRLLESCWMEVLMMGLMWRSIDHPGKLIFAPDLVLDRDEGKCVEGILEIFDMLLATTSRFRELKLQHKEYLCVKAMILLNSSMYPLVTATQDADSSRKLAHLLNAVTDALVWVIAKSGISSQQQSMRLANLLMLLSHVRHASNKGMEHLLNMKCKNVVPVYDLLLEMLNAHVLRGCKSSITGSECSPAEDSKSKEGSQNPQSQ
Chain of Retinoic acid receptor RXR-alpha (Homo sapiens) (P19793 whole entry, looked up, the tested form may be a part): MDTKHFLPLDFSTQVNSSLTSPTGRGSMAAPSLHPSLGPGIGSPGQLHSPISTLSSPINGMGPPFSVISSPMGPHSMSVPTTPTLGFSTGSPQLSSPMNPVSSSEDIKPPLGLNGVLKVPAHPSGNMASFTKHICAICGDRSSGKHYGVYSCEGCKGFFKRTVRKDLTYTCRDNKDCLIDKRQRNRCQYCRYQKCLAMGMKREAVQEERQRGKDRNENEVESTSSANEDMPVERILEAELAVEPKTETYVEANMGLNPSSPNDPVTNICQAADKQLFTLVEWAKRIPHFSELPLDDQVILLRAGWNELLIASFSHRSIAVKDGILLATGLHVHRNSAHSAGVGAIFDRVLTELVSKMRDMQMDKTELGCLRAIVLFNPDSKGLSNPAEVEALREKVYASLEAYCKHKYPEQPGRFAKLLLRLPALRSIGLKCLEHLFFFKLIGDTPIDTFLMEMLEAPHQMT
Chain of Agonist Androgen Response Element (ARE), AR (gene 367) (P10275 whole entry, looked up): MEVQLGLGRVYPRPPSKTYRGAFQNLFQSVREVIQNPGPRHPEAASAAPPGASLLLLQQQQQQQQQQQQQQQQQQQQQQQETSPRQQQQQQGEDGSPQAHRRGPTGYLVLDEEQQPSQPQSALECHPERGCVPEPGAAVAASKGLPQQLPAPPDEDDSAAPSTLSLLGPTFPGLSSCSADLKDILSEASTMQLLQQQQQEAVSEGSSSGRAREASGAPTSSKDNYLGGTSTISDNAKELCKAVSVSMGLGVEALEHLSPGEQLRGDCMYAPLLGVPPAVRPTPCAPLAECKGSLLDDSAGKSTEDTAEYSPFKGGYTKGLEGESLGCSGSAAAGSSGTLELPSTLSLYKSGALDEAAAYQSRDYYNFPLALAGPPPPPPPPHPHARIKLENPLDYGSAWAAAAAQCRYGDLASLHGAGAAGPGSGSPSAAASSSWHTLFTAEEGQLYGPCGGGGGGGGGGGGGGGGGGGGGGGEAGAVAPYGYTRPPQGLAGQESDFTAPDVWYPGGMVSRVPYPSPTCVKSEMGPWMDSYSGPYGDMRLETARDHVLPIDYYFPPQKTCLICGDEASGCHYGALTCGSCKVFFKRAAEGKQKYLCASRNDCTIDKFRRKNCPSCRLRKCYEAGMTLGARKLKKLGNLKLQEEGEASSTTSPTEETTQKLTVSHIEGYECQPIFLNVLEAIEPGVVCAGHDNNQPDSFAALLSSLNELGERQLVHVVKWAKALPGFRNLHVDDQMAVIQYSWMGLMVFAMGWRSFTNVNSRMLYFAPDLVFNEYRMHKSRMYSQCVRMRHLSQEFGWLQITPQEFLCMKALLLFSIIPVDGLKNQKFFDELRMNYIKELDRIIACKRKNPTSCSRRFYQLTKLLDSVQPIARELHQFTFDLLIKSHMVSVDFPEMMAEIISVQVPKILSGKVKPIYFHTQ
Chain of Estrogen receptor (Homo sapiens) (P03372 whole entry, looked up): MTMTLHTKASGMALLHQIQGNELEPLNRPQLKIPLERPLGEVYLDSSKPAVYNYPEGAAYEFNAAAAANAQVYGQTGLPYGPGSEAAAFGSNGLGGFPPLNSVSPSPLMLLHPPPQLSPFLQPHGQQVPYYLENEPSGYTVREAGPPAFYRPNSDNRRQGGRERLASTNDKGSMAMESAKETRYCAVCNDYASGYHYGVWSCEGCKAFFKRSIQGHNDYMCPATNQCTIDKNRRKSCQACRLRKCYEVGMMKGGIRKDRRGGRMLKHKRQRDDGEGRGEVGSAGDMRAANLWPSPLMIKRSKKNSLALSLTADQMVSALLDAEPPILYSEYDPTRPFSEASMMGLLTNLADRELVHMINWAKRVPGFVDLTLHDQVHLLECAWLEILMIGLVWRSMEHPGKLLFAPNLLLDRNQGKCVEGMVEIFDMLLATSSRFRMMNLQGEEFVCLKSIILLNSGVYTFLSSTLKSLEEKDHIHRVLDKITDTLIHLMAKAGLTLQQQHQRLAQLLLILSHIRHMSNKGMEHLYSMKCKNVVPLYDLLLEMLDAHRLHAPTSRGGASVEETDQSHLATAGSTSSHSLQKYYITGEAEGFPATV

Cc1cc(S(=O)(=O)O)ccc1N=Nc1c(O)ccc2ccccc12
inactive: [1] | [2] | [3] | [4] | [5]

COc1ccc(OC)c(N=Nc2c(O)ccc3ccccc23)c1
active: [6] 17.4 µM

Nc1ccc(N)c2c1C(=O)c1ccccc1C2=O
active: [7] 1.71 µM | [8] 7.09 µM
inactive: [1] | [2] | [5]

OCc1cccc(Oc2ccccc2)c1
active: [1] 59.1 µM
inactive: [7] | [9] | [2] | [10] | [4] | [5]

CC1CC(O)CC(C)(C)C1 (stereo not drawn)
inactive: [1] | [2] | [4] | [5]

NC(=S)NNC(N)=S
inactive: [6]

CCC1(C)NC(=O)NC1=O (stereo not drawn)
inactive: [1] | [9] | [3] | [4] | [5]

BrCc1cccc(Oc2ccccc2)c1
active: [1] 56.3 µM
inactive: [7] | [10] | [3] | [5] | [8]

CCCCCCCCCC(=O)OC
inactive: [1] | [9] | [2] | [3] | [4] | [5]

CCCCCCC(=O)c1ccccc1
inactive: [1] | [9] | [2] | [10] | [3] | [4] | [5]

CC(=O)O[C@@H]1CC2CCC1(C)C2(C)C (stereo partly drawn)
inactive: [1] | [9] | [10] | [3] | [4] | [5]

C=CC(=O)OCCCC
inactive: [1] | [9] | [2] | [10] | [3]

CC=Cc1ccc(OC)c(OC)c1
inactive: [6]

Cc1cc(=O)oc2cc(N(C)C)ccc12
active: [9] 50 µM | [2] 50 µM
inactive: [1] | [10] | [3] | [4] | [5] | [8]

CCCCCCCCCCCCCCCC(=O)OC/C=C(C)/C=C/C=C(C)/C=C/C1=C(C)CCCC1(C)C
inactive: [6]

ON=C1CCCCC1
inactive: [1] | [10] | [3] | [4] | [5]

O=[N+]([O-])c1ccc(O)cc1C(F)(F)F
inactive: [9] | [4] | [5]
active: [1] 68.4 µM | [2] 77.1 µM | [3] 86.8 µM

CCCC(O)C(O)CO (stereo not drawn)
inactive: [6]

CC1CCC(C(C)C)C(O)C1 (stereo not drawn)
inactive: [7] | [1] | [9] | [2] | [3] | [4] | [5]

CCC(C)c1cc([N+](=O)[O-])cc([N+](=O)[O-])c1OC(=O)OC(C)C (stereo not drawn)
inactive: [8]

CC(C)CC(C)CC(O)CC(C)C (stereo not drawn)
inactive: [9] | [2] | [3] | [4] | [5]

C#CC(C)(O)CC(C)C (stereo not drawn)
inactive: [1] | [10] | [3] | [4] | [5]

CN1CCOCC1
inactive: [1] | [10] | [3] | [4] | [5]

OCC(O)c1ccccc1 (stereo not drawn)
inactive: [11] | [12] | [10] | [3]

O=c1c(O)c(-c2ccc(O)cc2)oc2cc(O)cc(O)c12
inactive: [9] | [10] | [3] | [5]
active: [2] 19.8 µM

COCCOCCOCCO
inactive: [10] | [3]

CCNCCO
inactive: [2] | [3] | [4] | [5]

CCCOCCO
inactive: [2] | [3] | [4] | [5]

CCCC(C)=O
inactive: [9] | [2] | [10] | [3] | [4] | [5]

CCCCC1CCC(O)CC1 (stereo not drawn)
inactive: [9] | [2] | [10] | [3] | [4] | [5]

CCOc1ccccc1O
inactive: [1] | [3] | [4] | [5]

CC(C)Nc1nc(N)nc(Cl)n1
inactive: [1] | [10] | [3] | [4] | [5] | [8]

CS(C)=O
inactive: [2] | [10] | [3] | [4] | [5]

CN1C(=O)c2ccccc2C1=O
inactive: [1] | [10] | [3] | [4] | [5]

O=C(c1ccccc1)C(O)c1ccccc1 (stereo not drawn)
inactive: [1] | [4] | [5]

C=C(C)[C@@H]1CC=C(C)C(=O)C1
inactive: [1] | [10] | [3] | [5]

[O-]n1ccccc1=S.[O-]n1ccccc1=S.[Zn+2]
inactive: [1] | [4] | [5]

CCCCCC(=O)CC
inactive: [10] | [3] | [4] | [5]

CCCCCC(C)=O
inactive: [1] | [10] | [3] | [4] | [5]

CC(CN=Cc1ccccc1O)N=Cc1ccccc1O (stereo not drawn)
active: [8] 3.89 µM
inactive: [1] | [4] | [5]

CCCCCCC(CO)CCCC (stereo not drawn)
inactive: [10] | [3] | [4] | [5]

C=Cc1ccc(C)cc1
inactive: [1] | [3] | [4] | [5]

O=C1OC(=O)c2c(Cl)c(Cl)c(Cl)c(Cl)c21
inactive: [9] | [10] | [4] | [5]

O=Cc1ccccc1S(=O)(=O)O
inactive: [1] | [10] | [3] | [4] | [5]

CC(C)CCOC(=O)c1ccccc1
inactive: [9] | [3] | [4] | [5]
